40 compounds from the supplement of paper PMC13380429 can be followed below.

The structures appear in SMILES notation. A number with no mark means an inactive call.

The subject of this assay is Vero E6 infected with SARS-CoV-2. Description: SARS-CoV-2 infection rate relative to infected DMSO; higher = more infection, active = 60 or less. As to conditions: 24 h.
Turning to `CCCCC(=O)O[C@H]1CC[C@H]2[C@@H]3CCc4cc(O)ccc4[C@H]3CC[C@]12C` (10 µM), the SARS-CoV-2 infection rate was 89%.

As for `COc1ccc(F)c(F)c1C(=O)c1cnc(NC2CCN(S(C)(=O)=O)CC2)nc1N` (10 µM), the SARS-CoV-2 infection rate was 118%.

As for `NS(=O)(=O)OC[C@@H]1C[C@@H](n2ccc3c(N[C@H]4CCc5ccccc54)ncnc32)C[C@@H]1O` [pevonedistat] (0.833333 µM), the SARS-CoV-2 infection rate was 110%.

For `O=C(O[C@H]1CN2CCC1CC2)N(Cc1cc(F)c(F)c(F)c1)c1cccc(F)c1` [tarafenacin] (10 µM), the SARS-CoV-2 infection rate is 74%.

As to `Cc1nccc2[nH]c(=O)ccc12` [medorinone] (10 µM), the SARS-CoV-2 infection rate is 96.5%.

With `CC(CN1c2ccccc2Sc2ccccc21)N(C)C` (stereo not given) [promethazine] (10 µM), the SARS-CoV-2 infection rate is 67.5%.

Consider `C[C@]12C=CC(=O)C=C1CC[C@@H]1[C@@H]2CC[C@]2(C)OC(=O)CC[C@@H]12` [Testolactone] (10 µM), for which the SARS-CoV-2 infection rate is 80.5%.

For the compound `C[C@@H](N)[C@@H](O)c1ccccc1` [1S,2R-phenylpropanolamine] (10 µM), the SARS-CoV-2 infection rate is 114%.

For `Cc1ccc(C(=O)Nc2cccc(C(F)(F)F)c2)cc1Nc1nc(-c2cccnc2)nc2c1cnn2C` (10 µM), the SARS-CoV-2 infection rate was 74%.

With `CCCN1CCC[C@@H]2Cc3n[nH]cc3C[C@H]21` [quinpirol-(-)] (10 µM), the SARS-CoV-2 infection rate is 92.5%.

On to `O=c1[nH]c(=O)n([C@H]2C[C@H](O)[C@@H](CO)O2)cc1F` [floxuridine] (0.833333 µM), for which the SARS-CoV-2 infection rate was 99%.

On to `OC[C@H]1O[C@@H](n2cnc3c(NC4CCCC4)ncnc32)[C@H](O)[C@@H]1O` [N6-cyclopentyladenosine] (10 µM), for which the SARS-CoV-2 infection rate was 109%.

Take `CN1CCCN=C1COC(=O)C(O)(c1ccccc1)C1CCCCC1` (stereo not given) [oxyphencyclimine] (10 µM): the SARS-CoV-2 infection rate was 101%.

With `CCn1cc(C(=O)O)c(=O)c2ccc(-c3ccncc3)cc21` [rosoxacin] (10 µM), the SARS-CoV-2 infection rate was 112%.

`O=C1NC(c2ccccc2)(c2ccccc2)C(=O)N1COP(=O)(O)O` [fosphenytoin] (10 µM): the SARS-CoV-2 infection rate is 123%.

Regarding `CCCC(=O)OCOC(=O)C1=C(C)NC(C)=C(C(=O)OC)C1c1cccc(Cl)c1Cl` (stereo not given) [cleviprex] (10 µM), the SARS-CoV-2 infection rate was 102%.

Turning to `Cc1ccc(Oc2ccccc2-c2csc(N=C3NCCCN3)n2)c(C)c1` [abafungin] (10 µM), the SARS-CoV-2 infection rate was 100%.

With `CC(C)C(=O)c1c(C(C)C)nn2ccccc12` [ibudilast] (10 µM), the SARS-CoV-2 infection rate is 97%.

As for `C/C(=N\NC(=S)N1CCC1)c1ccccn1` (0.833333 µM), the SARS-CoV-2 infection rate was 114%.

As to `CC(C)c1ccc(CC(=O)N2CCC[C@@H](c3cccc(OC(C)(C)C(=O)O)c3)C2)cc1` (10 µM), the SARS-CoV-2 infection rate is 96%.

For the compound `c1ccc(CCCCN2CCC(c3ccccc3)CC2)cc1` (10 µM), the SARS-CoV-2 infection rate is 73.5%.

On to `[Cl][Ti][Cl].c1cc[cH-]c1.c1cc[cH-]c1` [titanocene-dichloride] (10 µM), for which the SARS-CoV-2 infection rate was 84%.

As to `COc1cccc(C(=O)CCN[C@@H](C)[C@H](O)c2ccccc2)c1` [oxyfedrine] (10 µM), the SARS-CoV-2 infection rate is 102%.

With `NNC(=O)c1ccncc1` [isoniazid] (10 µM), the SARS-CoV-2 infection rate was 111%.

In the case of `O=C(Oc1cc(S(=O)(=O)c2ccccc2)ccc1[N+](=O)[O-])c1ccc(Cl)cc1` (10 µM), the SARS-CoV-2 infection rate is 104%.

For the compound `C#CC[C@H](c1nc2cc(Cl)ccc2c(=O)n1Nc1ccccc1)N(CCCN)C(=O)c1cccc(Cl)c1F` (0.833333 µM), the SARS-CoV-2 infection rate is 112%.

Turning to `COc1ccc(CN2CCN(C(c3ccc(F)cc3)c3ccc(F)cc3)CC2)c(OC)c1OC` [lomerizine] (10 µM), the SARS-CoV-2 infection rate was 108%.

As for `O=C1CCC[C@@H]2[C@H]3C[C@@H](CN12)[C@@H]1CCCCN1C3` [lupanine] (10 µM), the SARS-CoV-2 infection rate was 102%.

`COc1ccc(C(=O)NCc2cccnc2)cc1C(=O)NCc1cccnc1` [picotamide] (10 µM): the SARS-CoV-2 infection rate was 115%.

For `Cc1cn(C[C@H](N)C(=O)O)c(=O)n(Cc2ccsc2C(=O)O)c1=O` (10 µM), the SARS-CoV-2 infection rate was 96.5%.

On to `O=C1CS[C@@H](c2ccccc2Cl)c2cc(Cl)ccc2N1` (racemic) (10 µM), for which the SARS-CoV-2 infection rate was 89%.

Regarding `CCCN1C[C@H](CSC)C[C@@H]2c3cccc4[nH]cc(c34)C[C@H]21` [pergolide] (10 µM), the SARS-CoV-2 infection rate was 78%.

As to `CC(=O)N(OCc1ccccc1)[C@@H]1c2cc(C#N)ccc2OC(C)(C)[C@H]1O` (10 µM), the SARS-CoV-2 infection rate was 97.5%.

Turning to `CCOC(=O)[C@H](CCc1ccccc1)N[C@@H](C)C(=O)N1Cc2cc(OC)c(OC)cc2C[C@H]1C(=O)O` [moexipril] (10 µM), the SARS-CoV-2 infection rate is 90%.

For the compound `NCCCC[C@H](NC(=O)[C@@H](Cc1cc(Br)c(O)c(Br)c1)NC(=O)N1CCC(N2Cc3ccccc3NC2=O)CC1)C(=O)N1CCN(c2ccncc2)CC1` (10 µM), the SARS-CoV-2 infection rate is 110%.

As to `N=C(N)c1ccc(N2CCN(C3CCN(CC(=O)O)CC3)CC2)cc1` (10 µM), the SARS-CoV-2 infection rate was 106%.

`Cc1ncc(OC[C@@]2(c3cccc(F)c3)C[C@H]2C(=O)Nc2ccc(F)cn2)c(C)n1` [lemborexant] (10 µM): the SARS-CoV-2 infection rate was 112%.

Consider `N[C@H]1C(O)O[C@H](CO)[C@@H](O)[C@@H]1O` (mixture of isomers) [glucosamine] (10 µM), for which the SARS-CoV-2 infection rate is 105%.

Consider `Cn1nc(-c2ccc(C(F)(F)F)cc2)nc2c(=O)n(C)c(=O)nc1-2` [walrycin-B] (0.833333 µM), for which the SARS-CoV-2 infection rate was 86.5%.

As for `CN(C)CC[C@@H](c1ccc(Cl)cc1)c1ccccn1` [chlorphenamine] (10 µM), the SARS-CoV-2 infection rate is 97.8%.
